Screens as filed in PubChem.
Pf growth 96h – inhibits malaria parasite growth, 96 h; P. falciparum luciferase reporter growth, 96 h; Potency, µM (titrated, usually from 28.7 µM), inactives show top-dose activity change, negative = inhibition, actives largely listed as inhibitors; actives 6.9% (n = 320,000); further: potency means the concentration at half of the fitted maximal effect; on the % scale 0 is the no-effect control and ±100 the full control effect
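96 h incubation, 37 C, 5% CO2, of luciferase-reporter P. falciparum-infected RBCs (2% hematocrit, 0.05% parasitemia final) with test compounds; endpoint luminescence.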
HCMV inh – human cytomegalovirus inhibition | activity change, negative = inhibition, % at 57.5 µM | HFF cells, HCMV-luciferase reporter, 72 h; hits give low values | actives 4.5% (n = 410,000); in the data active means activity change below about -60%; inconclusive means no clear call, values can overlap the other calls; inactive means above about -39%; further: on the % scale 0 is the no-effect control and ±100 the full control effect
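HFF cells seeded 16 h at 37C, treated with compounds, infected with luciferase-reporter HCMV at MOI 1 PFU/cell; luciferase read at 72 h post infection, normalized to buffer-only and Salinomycin controls.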
Pf growth 48h – inhibits P. falciparum growth in the first generation, 48 h; P. falciparum luciferase growth in erythrocytes, 48 h; Potency, µM (doses to about 28.7 µM), for the others: at the top dose activity change, negative = inhibition, actives largely listed as inhibitors; actives 5.9% (n = 310,000); AID 504832; further: potency means the concentration at half of the fitted maximal effect; on the % scale 0 is the no-effect control and ±100 the full control effect
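First compound was added to culture medium, then infected red cells at 0.1% parasitemia and 2% hematocrit (final). After incubation at 37 C under 5% CO2, luciferase detection reagent was dispensed and light output recorded.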
Cycloheximide cs – affects cycloheximide protein synthesis inhibition readout, counter-screen | cell reporter, cycloheximide protein synthesis inhibition counterscreen | max response, % | actives 12% (n = 300,000) | AID 2314; in the data active means max response mostly above about 13%, no sharp cut-off; inactive means mostly below about 14%; further: read at 38.3 µM for the half of the compounds with a filed dose; 0% is about no effect
Shiga inhibitor – Shiga toxin inhibition. Vero cells, Shiga toxin protein synthesis inhibition reporter. inhibition, % at 38.7 µM. actives 9.2% (n = 290,000). AID 2315; in the data active means inhibition mostly above about 28%, no sharp cut-off; inactive means mostly below about 43%; further: 0% is about no effect
* marks the source's active call; other numbers are inactive results; i = inactive; ? = inconclusive; nt = not tested or not shown; ! = a repeat was not active; [ ] = another dose, or the depositor's remark. Compounds with a hit are over-represented: about 20% of the library has one in this group of screens. Unless noted, the call rests on the fitted dose curve; in most records, active means well fitted inhibition curve with a large enough effect; inconclusive means small, poorly fitted or top-dose-only effect, or another doubt; inactive means no such curve, though single readings can be large or run the other way.

SMILES | Pf growth 96h | HCMV inh | Pf growth 48h | Cycloheximide cs | Shiga inhibitor
CN(C)S(=O)(=O)c1ccc(Cl)c(C(=O)Nc2cccc([N+](=O)[O-])c2)c1 | 0.7% | -64.9* | ? | -0.7 | -10.7
Cn1cc([N+](=O)[O-])c(C(=O)N/N=C\c2c[nH]c3ccccc23)n1 | 7.2% | -31.1 | 15.0% | 8.7 | -2.8
Cc1ccc(C(=O)Nc2cccc(C(F)(F)F)c2)cc1NC(=O)c1c[nH]c2cc(C(F)(F)F)ccc2c1=O | nt | 2.1 | nt | nt | nt
CCOC(=O)Cc1nc2ccccc2o1 | 3.29µM* | nt | 10.3% | 15.2* | 52.8
Cc1ccc(CNC(=O)C23CN(Cc4ccccc4)CC2C(c2cccc([N+](=O)[O-])c2)=NO3)cc1 (configuration not stated) | ? | -1.8 | 10.4µM* | 20.7 | 19.5
COc1cccc(-c2cc3c(Nc4cccnc4)nccc3n2C)c1 | nt | -9.8 | nt | nt | nt
COc1ccc(NC(=O)CCCn2c(=O)c3cccn3c3cccnc32)cc1Cl | nt | -37.3 | nt | nt | nt
O=C(/C=C/c1ccccc1[N+](=O)[O-])Nc1ccccc1 | 0.0% | -8.5 | i | 35.5* | 100.6*
CC1CCN(CCCNC(=O)c2ccc(N3CCCC3=O)cc2)CC1 | 26.3% | 13.7 | 21.3% | 0.7 | -11.5
N#Cc1ccccc1CN1CCN(c2ncc(C(=O)NCc3ccco3)s2)C1=O | nt | -24.0 | nt | nt | nt
Cc1ccc2[nH]cc(/C=C/c3cc[n+](C)cc3)c2c1 | ? | -100.0* | -0.6%[0.00184 µM] | -3.8 | -0.6
O=C(c1ccc2c(c1)OCO2)C1CCCN(C(=O)c2cnn(Cc3ccccc3)c2)C1 (configuration not stated) | 429.5% | -18.6 | -6.4% | 21.2* | 37.7*
CCc1cccc(C)c1NC(=S)NCC1CCN(c2ccc(OC)cc2)C1 (configuration not stated) | -4.5% | 0.0 | 3.29µM* | -6.1 | 9.1
CCOc1c(Cl)cc(CNc2ccc(N3CCCC3)cc2)cc1OC | 42.0% | -65.2* | -27.3% | 11.0 | 26.5
O=C(O)c1ccc(-n2cc(C(=O)c3ccccc3O)cn2)cc1 | 85.9% | 37.6 | 91.7% | 28.9* | 30.3
CC(=O)Nc1ccc(C(=O)Cn2c3[n+](c4c(F)c(F)ccc42)CCCCC3)cc1 | ? | -11.3 | ? | -1.6 | -2.4
CSc1nc2sc3c(c2c(=O)n1C1CCCCC1)CCN(C)C3 | ? | -20.8 | ? | -1.9 | -20.8
Cc1cccc(S(=O)(=O)C(C#N)c2nc3ccccc3nc2N2CC(C)OC(C)C2)c1 (configuration not stated) | 24.9% | -18.7 | ? | 6.7 | 25.9
O=C(CCN1C(=O)c2ccccc2C1=O)Nc1ccc(-c2nc3ccccc3o2)cc1 | nt | 44.0 | 16.0% | 18.5* | 82.8*
Cc1sc(NC(=O)c2ccco2)nc1-c1ccc2c(c1)CC(C)N2C(=O)C1CC1 (configuration not stated) | 4.7% | -96.9* | ? | 30.6* | 175.2*
COc1cc(/C=N/NC(=O)c2ccncc2)ccc1OCC(=O)Nc1cccc([N+](=O)[O-])c1 | 3.0% | -35.6 | 21.1% | 0.7 | -6.1
O=[N+]([O-])c1ccccc1N=Nc1ccc(O)cc1 | nt | 62.6 | nt | nt | nt
CC(C)Nc1nnc(SCC(=O)N2CCN(C(=O)c3ccco3)CC2)s1 | -16.7% | 0.0 | -4.9% | nt | nt
CCOCCCNC(=O)c1ccc(-n2c(-c3ccccc3)cc3c2CCCC3)cc1 | nt | -66.0* | nt | nt | nt
O=C(Nc1cccc([N+](=O)[O-])c1)c1ccc(-c2ccccc2)cc1 | ? | 7.0 | 39.0% | 10.7 | 29.2
SMILES | Pf growth 96h | HCMV inh | Pf growth 48h | Cycloheximide cs | Shiga inhibitor
COc1ccc(Nc2cc3c(cn2)cc(-c2cnn(C)c2)n3Cc2ccccc2)cc1OC | nt | -7.6 | nt | nt | nt
O=C(Cn1ccc(C(F)(F)F)n1)N=Nc1c(O)[nH]c2ccc(Br)cc12 | 85.7% | 48.8 | 32.1% | -0.4 | -10.6
CC(C)(C)NC(=S)NC(=O)C12CC3CCC(CC(C3)C1)C2 | 0.0% | 21.5 | 10.4µM* | -3.2 | -9.1
COC(=O)c1ccc(C(=S)N2CCCCC2)cc1 | ? | 7.1 | 9.8% | -1.9 | 5.6
CCOC(=O)C1CCN(C(=O)CN2c3ccc(CC)cc3-c3ccccc3S2(=O)=O)CC1 | nt | -1.9 | nt | nt | nt
Cc1ccc(-c2cc(-c3ccccc3O)nc(N/N=C/c3cccnc3)n2)cc1 | 0.0294µM* | ? | ? | 11.8 | 12.1
Cc1ccc(-c2noc(CCC(=O)N3CCCC3)n2)cc1 | 31.5% | 39.5 | 53.1% | 27.3* | 45.5*
CCCN(CCC)CCCNC(=O)c1nn(-c2cccc(OC)c2)c(=O)c2ccccc12 | 11.7µM* | -32.0 | ? | 4.1 | 8.0
CC(C)C[C@@H](NC(=O)[C@@H](O)[C@H](N)Cc1ccccc1)C(=O)O | nt | nt | nt | 40.5* | 34.3*
Cc1cccc(OCCNc2cc(N3CCOCC3)ccc2[N+](=O)[O-])c1 | ? | 1.7 | ? | 29.6* | 26.0*
COc1ccc(-c2sc3ccc(N4CCOCC4)cc3c2C#Cc2ccsc2)cc1 | nt | -28.7 | nt | nt | nt
COc1cc(C(=O)Oc2ccccc2/C=N/NC(=O)c2ccc(Cl)cc2)cc(OC)c1OC | 5.7% | -99.3* | 13.1µM* | 15.4* | 54.9*
